The values below come from PubChem BioAssay (NCATS).

The test system of one test is CRL-7250. Kind of test: Cytotoxic Profiling of Annotated Libraries Using Quantitative High-Throughput Screening (AID 1296008). Further: potency means the concentration at half of the fitted maximal effect. On max response: on the % scale 0 is the no-effect control and ±100 the full control effect. The note with it: Five cell lines viability, CellTiter-Glo ATP luminescence, 48-72 h; max response: hits give low values. An outline of the steps:
(§1)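 Cytotoxicity was measured as CellTiter-Glo ATP luminescence, read after 10 min at room temperature. Compound treatment of the cells lasted 48 or 72 hr at 37 degrees Celsius in a qHTS format.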

For the next test, the system named is HEK293. The description is as above. The settings on record: Five cell lines viability, CellTiter-Glo ATP luminescence, 48-72 h; max response: hits give low values. An outline of the steps: as §1
Test [1] concerns HaCat. The test is described as above. The settings on record: Five cell lines viability, CellTiter-Glo ATP luminescence, 48-72 h; max response: hits give low values. The gist of the method:
as §1

Another test concerns KB-3-1. The description is as above. The note with it: Five cell lines viability, CellTiter-Glo ATP luminescence, 48-72 h; max response: hits give low values. The gist of the method: as §1
The next test concerns NIH3T3. Described as above. The settings on record: Five cell lines viability, CellTiter-Glo ATP luminescence, 48-72 h; max response: hits give low values. The gist of the method:
as §1

In test [2] the test system is HACAT. In words: qHTS assay to identify novel small-molecules to repurpose for Merkel cell carcinoma treatment (AID 1296009). The settings on record: MCC and control cell lines, CellTiter-Glo viability, 72 h; at 44.8 µM (top of the series) unless noted. The gist of the method: (§2)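 Cell viability measured by CellTiter-Glo following 72 hr compound treatment at 37 degree celsius, with NPC and MIPE libraries tested in 8- and 11-point concentration series.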

Another test deals with MCC-13. Described as above. The note with it: MCC and control cell lines, CellTiter-Glo viability, 72 h; series mostly up to 46 µM. An outline of the steps:
as §2

For a further test, the system named is TAB165. Kind of test: qHTS profiling for inhibitors of Plasmodium falciparum proliferation (AID 504749). Further: potency means the concentration at half of the fitted maximal effect. The settings on record: P. falciparum in erythrocytes, SYBR Green DNA, 72 h; series mostly up to 28.7 µM. The gist of the method:
(§3)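 In a 72 h erythrocytic culture (37 C, humidified, 5% CO2) at 2.5% hematocrit and 0.3% starting parasitemia, compounds were tested; SYBR Green I in detergent lysis buffer stained parasite DNA overnight.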

Another test concerns W2. The test is described as above. The settings on record: P. falciparum in erythrocytes, SYBR Green DNA, 72 h; series mostly up to 28.7 µM. An outline of the steps:
as §3

A further test relates to HEK293T. In words: qHTS assay to identify novel small-molecules to repurpose for Merkel cell carcinoma treatment (AID 1296009). The settings on record: MCC and control cell lines, CellTiter-Glo viability, 72 h; at 44.8 µM (top of the series) unless noted. An outline of the steps: as §2

Structures are written as SMILES. “And” between values parts separate entries of the source, which are not always exact repeats. Identical values can stand only once. Records with an inconclusive call do not appear. A number with no mark means an inactive call. The source made the active and inactive calls. The call rests on the fitted dose curve; in most records, active means well fitted inhibition curve with a large enough effect; inconclusive means small, poorly fitted or top-dose-only effect; inactive means flat fitted curve, though single readings scatter. Where a SMILES comes first, the peptide text is derived from it. [ ]: non-standard residue; d: D form. pGlu = O=C1CC[C@@H](C(=O)O)N1; Thz = O=C(O)[C@@H]1CSCN1
Further: nearly all actives have a fitted effect of over 60% in size.

For the compound `NCCO`, the max response is -2.34% in the test on CRL-7250, 4.02% in the test with HEK293, -25.6% in the test on KB-3-1 and -0.614% with NIH3T3. Also, in the test with HaCat [1], the result was inactive. In addition, the outcome with HACAT [2] is “inactive [at 92 µM]”. Further, in the test on MCC-13, the Potency result was “inactive”.
As to `CCOC(=O)c1ccccc1O`, the Potency entry in the test with TAB165, with W2 and with MCC-13 was “inactive” each time. Also, the max response in the test on CRL-7250 was 3.39%; in the test on HaCat [1] it was -10.3%; with KB-3-1, -11.3% and -16.2%; with NIH3T3, -7.47%. The call in the test on HEK293 and in the test on HEK293T was inactive.
For `CN1CC(=O)N/C1=N/C(=O)Nc1cccc(Cl)c1`, the max response is 2.65% with CRL-7250; 1.15% and -4.39% in the test on KB-3-1; -0.466% in the test with NIH3T3. Moreover, the result in the test on HEK293, in the test on HaCat [1], in the test on HACAT [2] and with HEK293T was inactive. Moreover, the Potency entry in the test with MCC-13 was “inactive”.
With `CC(C(=O)O)c1ccc2c(c1)[nH]c1ccc(Cl)cc12` (stereo unspecified), the Potency entry with TAB165, in the test on W2 and in the test with MCC-13 was “inactive” each time. Moreover, the max response was 2.04% in the test with CRL-7250; -1.79% in the test with HEK293; 1.94% with HaCat [1]; 2.49% and 1.67% with KB-3-1; 1.25% and 0.838% in the test with NIH3T3. Besides, the result in the test on CRL-7250, with HEK293, in the test on HaCat [1], in the test with HACAT [2] and in the test on HEK293T was inactive.
As for `CN1CCN(c2cc3c(nn2)Oc2ccccc2N3C)CC1`, the Potency result with TAB165, with W2 and in the test with MCC-13 was “inactive” throughout. Further, the max response is -2.91% in the test with CRL-7250, -19.4% with KB-3-1 and -0.755% with NIH3T3. Moreover, the compound was classed as inactive with HEK293 and with HaCat [1]. Moreover, the outcome with HACAT [2] and in the test with HEK293T was “inactive [at 17.4 µM]” in each case.
Take `COc1cc(/C=C/C(=O)N2CCN(CC(=O)N3CCCC3)CC2)cc(OC)c1OC`: the Potency result in the test on TAB165 and in the test with W2 was “inactive” throughout. For the same compound, the max response in the test on CRL-7250 is -2.29%; in the test with HEK293 it was 1.99%; with KB-3-1, 5.58%. In addition, the compound was classed as inactive with HaCat [1], in the test with KB-3-1, with NIH3T3 and in the test on HACAT [2].
`O=C(Nc1ccc2c(c1)CCN(Cc1ncn[nH]1)C2)c1ccccc1-c1ccc(C(F)(F)F)cc1`: the max response in the test on CRL-7250 was -23.1%; in the test on HaCat [1], 0.241%; in the test on KB-3-1, 1.94%. The Potency in the test with HEK293 is 23.1 µM (active).
Take `O=C1CC[C@@H](C(=O)N2CSC[C@H]2C(=O)O)N1` ([pGlu]-[Thz]-OH): the Potency result in the test with TAB165 and in the test on W2 was “inactive” throughout. Besides, the max response in the test on CRL-7250 is -1.65%; in the test with HEK293 it was -11.6%; in the test with HaCat [1], 2.27%; in the test with KB-3-1, -5.47%. Further, the outcome in the test with KB-3-1 and in the test on NIH3T3 was inactive.
Regarding `Cc1c(Nc2ncccc2C(=O)O)cccc1C(F)(F)F`, the Potency result in the test on TAB165, in the test on W2 and in the test on MCC-13 was “inactive” throughout. Moreover, the max response was -2.3% with CRL-7250; -18.7% in the test with HEK293; 1.65% with HaCat [1]; -9.8% in the test with KB-3-1; -21.5% in the test on NIH3T3.
For the compound `Nc1cc(-c2ccncc2)c[nH]c1=O`, the Potency entry in the test with TAB165, in the test with W2 and in the test on MCC-13 was “inactive” in each case. Moreover, the call with CRL-7250 was inactive. Further, the max response with HEK293 is 1.99%; in the test on HaCat [1], 3.01%; in the test with KB-3-1 it was 4.08%; in the test on NIH3T3, -0.0001%.
Regarding `Cc1ccc(O)c(-n2nc3ccccc3n2)c1`, the Potency result in the test on TAB165, with W2 and with MCC-13 was “inactive” in each case. Besides, the max response is -18.8% with CRL-7250; -9.47% in the test with HEK293; -23.9% in the test on HaCat [1]; -10.3% in the test on KB-3-1; 0.367% in the test with NIH3T3.
Take `CCNc1nc2c(ncn2[C@H]2C[C@H](O)[C@@H](CO)O2)c(=O)[nH]1`: the max response with CRL-7250 was 0.139%; in the test on HaCat [1], -28.7%. Moreover, the compound was called inactive in the test with HEK293, with KB-3-1, in the test on NIH3T3 and in the test with HEK293T.
As for `CC1(C)[C@@H](O[C@H]2O[C@H](C(=O)O)[C@@H](O)[C@H](O)[C@H]2O[C@@H]2O[C@H](C(=O)O)[C@@H](O)[C@H](O)[C@H]2O)CC[C@]2(C)[C@H]3C(=O)C=C4[C@@H]5C[C@@](C)(C(=O)O)CC[C@]5(C)CC[C@@]4(C)[C@]3(C)CC[C@@H]12`, the max response with CRL-7250 is -24.4%; in the test on HEK293 it was -5.35%; in the test with HaCat [1] it was -32.3%; in the test on KB-3-1, 5.21%. In the test on KB-3-1, the compound was called inactive.
On to `c1ccc2sc(SSc3nc4ccccc4s3)nc2c1`, for which the Potency result in the test on TAB165, in the test on W2 and in the test with MCC-13 was “inactive” throughout. Besides, the max response in the test on CRL-7250 was 1.15%; with HEK293 it was 3.28%; with HaCat [1], -2.36%; with KB-3-1, 18.6%; with NIH3T3, 3.25%.
With `CCOc1ccc2nc(S(N)(=O)=O)sc2c1`, the Potency entry with TAB165, with W2 and in the test on MCC-13 was “inactive” each time. Further, the max response in the test with CRL-7250 is -14%; with HEK293, -2.22%; with HaCat [1] it was -4.97%; in the test with KB-3-1, 8.76%. In addition, the result in the test with NIH3T3 was inactive.
In the case of `CC(=O)c1ccc(OCC(=O)N2CCCCC2)cc1`, the max response with CRL-7250 was 2.04%; in the test with HEK293, -3.89%; in the test with HaCat [1], -0.673%. Further, the compound was classed as inactive in the test on KB-3-1 and in the test on NIH3T3. Also, the Potency entry in the test with MCC-13 is “inactive”.
Consider `O=C(CCN1CCN(CCO)CC1)N1c2ccccc2Sc2ccc(C(F)(F)F)cc21`, for which the Potency with W2 was 7.57 µM (active). Besides, the max response in the test with CRL-7250 is -6.26%; in the test with HEK293 it was -1.82%; in the test on HaCat [1], -4.28%; in the test on KB-3-1 it was -4.21%; in the test on NIH3T3, 1.15%. In addition, in the test with MCC-13, the Potency entry was “inactive”.
Turning to `CC1(C)[C@@H](O)CC[C@]2(C)[C@H]3C(=O)C=C4[C@@H]5C[C@@](C)(C(=O)O)CC[C@]5(C)CC[C@@]4(C)[C@]3(C)CC[C@@H]12`, the Potency entry with TAB165 and with W2 was “inactive” throughout. Also, the max response in the test with CRL-7250 is 1.85%; in the test with HaCat [1] it was -15.3%; with KB-3-1, 9.23% and -7.89%; in the test on NIH3T3 it was -0.299%. For the same compound, the compound was called inactive with HEK293, with KB-3-1 and with HEK293T.
